The panel holds about 83,000 compounds, 20% with a hit somewhere; the sample as a whole holds those more often.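 Assay: single dose, 48 h. Readout: percent growth (0 = no net growth; negative = cell death). Active: <10.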 Unmarked numbers belong to inactive results. Activity calls are given as the source filed them.

The values below come from PubChem BioAssay (NCI).

Holding throughout (test): NCI-60 one-dose screen, 48 h (100 = growth as untreated, 0 = no growth, -100 = all killed)
Common to all, as to settings: 10 µM unless noted

Assay [1] concerns RPMI-8226 leukemia.
Assay [2] deals with OVCAR-8 ovarian.
Assay [3] has as its system OVCAR-5 ovarian.
In assay [4] the test system is OVCAR-4 ovarian.
Assay [5] concerns IGROV1 ovarian.
Assay [6] has as its system OVCAR-3 ovarian.
The test system of assay [7] is HS 578T breast.
In assay [8] the test system is NCI/ADR-RES ovarian.
For assay [9], the system named is T-47D breast.

Take `CNCCNc1nc2ccccc2c2c(=O)c3cc(OC)ccc3sc12`: the growth was -17.2% (active) in assay [1]; 26.3% in assay [2]; 70.8% in assay [3]; 29.7% in assay [4]; 42.8% in assay [5]; -40.7% (active) in [6]. Further, the growth in assay [7] was 56%; in assay [8] it was 51.5%; in assay [9], -33.6% (active).
As for `COc1ccc(/C=C/C(=O)c2ccc(Nc3nc(NCCO)nc(Nc4ccc(Cl)cc4)n3)cc2)cc1`, the growth was 8.06% (active) in [1]; 71.8% in assay [2]; 95.7% in assay [3]; 62.6% in assay [4]; 98% in assay [5]; 73.1% in assay [6]. In addition, the growth in assay [7] is 87.5%; in [8], 83.2%; in [9], 38%.
With `COc1ccc(/C=C2/SC(=O)N(CC(=O)N3CCN(c4cc5c(cc4F)c(=O)c(C(=O)O)cn5C4CC4)CC3)C2=O)cc1`, the growth in assay [1] is 119%; in assay [2] it was 93.9%; in assay [3] it was 103%; in assay [4] it was 107%; in [5] it was 96%; in [6], 115%. Moreover, the results for the growth in [7], in assay [8] and in assay [9] were 99.9%, 99.4% and 104%, respectively.
Turning to `COC(=O)c1ccc(NC(=O)CSc2nc3ccccc3c(=O)n2-c2ccccc2)cc1`, the growth in assay [1] is 89.4%; in assay [2] it was 101%; in assay [3] it was 94.7%; in assay [4], 90.6%; in [5], 90.9%; in assay [6], 92.6%. Besides, the growth was 101% in [7], 104% in assay [8] and 92.1% in assay [9].
Consider `O=C(Cn1cc(COc2ncnc3c2cnn3-c2ccccc2)nn1)Nc1cccc2ccccc12`, for which the growth was 93.7% in [1]; 87.9% in [2]; 98.4% in assay [3]; 76.9% in assay [4]; 102% in assay [5]; 109% in assay [6]. The growth in assay [7] is 85.1%; in assay [8] it was 94.8%; in [9], 87.1%.
Regarding `COC(=O)/C(CCC=C(C)C)=C1\[C@@H](OC(C)=O)C[C@@]2(C)[C@H]1CC(=O)N[C@H]1[C@@]3(C)CCNC(=O)[C@@H](C)[C@@H]3CC[C@@]12C`, the growth in assay [1] is 97.8%; in [2], 98.3%; in [3], 102%; in [4], 101%; in assay [5], 105%; in [6], 107%. Besides, the values for the growth in assay [7], in [8] and in [9] were 97.1%, 106% and 88.9%, respectively.
Consider `O=c1c(-c2nc3ccccc3[nH]2)cc2ccccc2n1Cc1cn(Cc2ccccc2Cl)nn1`, for which the growth was 12.4% in assay [1]; 50.4% in assay [2]; 78.2% in assay [3]; -22% (active) in assay [4]; 27.9% in assay [5]; 19.8% in [6]. Also, the results for the growth in [7], in assay [8] and in [9] were 19.2%, 40.6% and 66.4%, respectively.
In the case of `NC(CCc1nc2ccccc2c(=O)[nH]1)C(=O)O` (stereo unspecified), the growth in [1] was 101%; in assay [2] it was 104%; in [3], 105%; in assay [4], 103%; in assay [5] it was 99.1%; in assay [6], 119%. Further, the growth in [7] was 102%; in [8], 110%; in assay [9], 108%.
As for `COC(=O)/C(CCC=C(C)C)=C1\[C@@H](OC(C)=O)C[C@@]2(C)[C@H]1C[C@@H](O)[C@H]1[C@@]3(C)CC[C@H](NCc4ccccc4)[C@@H](C)[C@@H]3CC[C@@]12C`, the growth in assay [1] was 16.9%; in [2], 76.1%; in assay [3] it was 88.7%; in [4] it was 61.2%; in assay [5], 70.3%; in [6] it was 69.6%. In addition, the growth was 67.3% in [7], 64.6% in assay [8] and 62.3% in assay [9].
`Cc1c(-c2csc(-n3nc(C(F)(F)F)cc3C(F)(F)F)n2)no[n+]1[O-]`: the growth in [1] was 97.2%; in assay [2], 99.2%; in assay [3], 99.2%; in [4], 87.4%; in assay [5], 102%; in assay [6], 114%. In addition, the growth was 98.2% in [7], 105% in assay [8] and 87.5% in [9].
`O=c1cc(-c2ccccc2)oc2cc(OCc3cn(Cc4ccc(F)cc4)nn3)cc(OCc3cn(Cc4ccc(F)cc4)nn3)c12`: the growth was 45.6% in [1]; 12.7% in assay [2]; 55.1% in [3]; -9.56% (active) in assay [4]; 43.5% in [5]; 21.2% in assay [6]. For the same molecule, the results for the growth in [7], in [8] and in assay [9] were 20.9%, 70.4% and 40.6%, respectively.
In the case of `O=C(NCc1ccccc1)C1CN(c2ccc(Cl)cc2)N(c2ccc(Cl)cc2)C1=O` (stereo unspecified), the growth in assay [1] was 85.5%; in assay [2], 86.5%; in assay [3], 95.2%; in assay [4] it was 88.3%; in [5] it was 92.1%; in assay [6] it was 51.7%. Besides, the growth in [7] is 74.7%; in assay [8] it was 69.9%; in [9], 63.9%.
Consider `O=C(/C=C/c1ccc(C(F)(F)F)cc1)c1ccc(Nc2nc(NCCO)nc(N3CCOCC3)n2)cc1`, for which the growth in assay [1] was 2.35% (active); in assay [2], 28.5%; in assay [3], 68.6%; in assay [4], 22.8%; in [5], 25.4%; in [6], -31.9% (active). In addition, the growth in assay [7] is 78.1%; in assay [8], 74.7%; in [9], 32.7%.
Turning to `NCCCNc1nc2ccccc2c2c(=O)c3cc(F)ccc3sc12`, the growth in assay [1] was -2.73% (active); in [2], 2.1% (active); in [3], 26.8%; in assay [4] it was 33%; in assay [6], -16.4% (active); in [7], 34.6%. Further, the growth in [8] is 11.4%; in assay [9] it was -39% (active).
In the case of `CC(C)c1ccc(S(=O)(=O)NC(=O)NC2CCCC2)cc1`, the growth is 105% in assay [1]; 98.5% in [2]; 97.4% in assay [3]; 97.2% in assay [4]; 105% in [5]; 103% in assay [7]. In addition, the growth in assay [8] was 105%; in assay [9] it was 98.9%.
For the molecule `O=C(c1nc2ccccc2[nH]1)C1C(c2ccc(F)cc2)C2CC3CCCCC3N2[C@@]12C(=O)Nc1ccc(Cl)cc12` (stereo partly specified), the growth in [1] is 13.9%; in assay [2], 61.2%; in assay [3] it was 61.8%; in [4], 31.5%; in assay [5], 42.8%; in [6], 50.1%. Also, the growth was 51% in assay [8] and 37.4% in assay [9].
With `NCCOc1ccccc1/C=C1\c2ccccc2-c2ccc([N+](=O)[O-])cc21`, the growth in assay [1] was -48.6% (active); in [2], -38.7% (active); in assay [3] it was 22.3%; in assay [4] it was 30.3%; in [5], 23.8%; in assay [6] it was -49.8% (active). Moreover, the growth in assay [7] was 26.3%; in assay [8], 23.5%; in [9] it was 12.5%.
Regarding `O=C(/C=C/c1ccccc1)c1ccc(Nc2nc(NCCO)nc(Nc3ccc(Cl)cc3)n2)cc1`, the growth in [1] was 9.69% (active); in assay [2], 89.1%; in [3], 97.7%; in assay [4], 73.4%; in [6] it was 59.9%; in assay [7], 93.1%. The growth in assay [8] is 91.7%; in assay [9] it was 62.7%.
For `O=C1CCC(N2C(=O)c3cccc(NCCCCCCOc4ccc(Nc5nccc(Nc6ccccc6)n5)cc4)c3C2=O)C(=O)N1` (stereo unspecified), the growth in [1] is 38.5%; in assay [2] it was 77.8%; in assay [3] it was 109%; in assay [4] it was 64.6%; in assay [6], 78.8%; in assay [7] it was 98.2%. The growth was 79.2% in assay [8] and 39.5% in assay [9].
